Measurements: PubChem BioAssay AID1159580 (chemical genetic matrix, 2015)
The campaign covered roughly 5,500 compounds. About 2,000 (36%) were called active. Another 18% or so got no clear call; they are omitted. No stated cut-off is given here; in the data, active means normalized growth mostly below about 0.91 (no sharp cut-off); inconclusive means no clear call, values can overlap the other calls; inactive means mostly above about 0.92. Some of the results follow.

Test: chemical genetic growth profiling, strain panel (AID 1159580);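 further: tested at 20 µM; growth read once vehicle control cultures reached saturation at 30 °C; 1 = growth at the plate median or of vehicle wells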
Details: S. cerevisiae deletion strains, growth OD

Measured: normalized growth

CCCN1CC(CSC)CC2c3cccc4[nH]cc(c34)CC21 (stereo not drawn)
inactive: locus YAL040C, strain CLN3, stronger effect = lower value 1 | locus YCL061C, strain MRC1 (second series), stronger effect = lower value 0.998 | locus YDR150W, strain NUM1, stronger effect = lower value 0.997 | locus YDR363W, strain ESC2, stronger effect = lower value 0.989 | locus YER002W, strain NOP16, stronger effect = lower value 1.01 | locus YGR078C, strain PAC10, stronger effect = lower value 1.01 | locus YMR307W, strain GAS1, stronger effect = lower value 0.999 | locus YNL128W, strain TEP1, stronger effect = lower value 1.02 | locus YNL153C, strain GIM3, stronger effect = lower value 0.998 | locus YNL175C, strain NOP13, stronger effect = lower value 1.02 | locus YNL197C, strain WHI3, stronger effect = lower value 1.01 | locus YNL224C, strain SQS1, stronger effect = lower value 1.08 | locus YOR083W, strain WHI5 (second series), stronger effect = lower value 1.02
